# PubChem BioAssay AID2289 (National Center for Advancing Translational Sciences (NCATS), 2010)
# Hit rate of the full screen: of about 340,000 compounds, about 3,300 (0.97%) were called active. Inconclusive results (about 9%) are left out. The call rests on the fitted dose curve; in most records, active means well fitted inhibition curve with a large enough effect; inconclusive means small, poorly fitted or top-dose-only effect, or effect the other way; inactive means flat fitted curve, though single readings scatter. Some of the results follow.
# Assay: qHTS Assay for Modulators of miRNAs and/or Inhibitors of miR-21; further: nearly all actives have a fitted effect of over 55% in size
# Conditions: HeLa miR-21-FLuc reporter, luciferase luminescence, 48 h; actives lower the signal
# In short: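 Using DMEM plus 10% FBS, HeLa miR-21-FLuc cells are incubated with test compounds (final up to about 40uM) for 48 hours; firefly luciferase signal is then imaged following reagent-mediated lysis.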
# Potency means the concentration at half of the fitted maximal effect.
row,Structure (SMILES),Potency
1,Cc1ccc(NC(=O)c2ccc(OC(=O)COc3ccc(Cl)cc3C)cc2)cc1,1.47 µM (active)
2,O=C(Nc1ncccc1Cl)c1cc2ccccc2o1,0.656 µM (active)
3,CC(C)c1ccc(NC(=O)C(c2ccccc2)N2CC(=O)Nc3ccccc32)cc1 (centres undefined),13.1 µM (active)
4,Cc1ccc(O)c(-n2nc3ccccc3n2)c1,11.7 µM (active)
5,NC1=NC(=O)/C(=C/c2cn(Cc3ccccc3)c3ccccc23)S1,9.27 µM (active)
6,O=C(c1cc(-c2cccc(Cl)c2)on1)N1CCCC1,3.69 µM (active)
7,Cc1ccc2oc(-c3ccc(C)c(NC(=O)/C=C/c4ccc(Cl)cc4)c3)nc2c1,3.69 µM (active)
8,C/C(=N\OCc1cccc(C(=O)O)c1)c1ccc(Cl)cc1,0.0414 µM (active)
9,O=C(CSc1nnc2ccc3ccccc3n12)c1ccc(F)cc1,9.27 µM (active)
10,CN(C)/C=N/c1sc2c(c1C#N)CCCCC2,5.21 µM (active)
11,C(=C\c1ccco1)/c1ccc2ccccc2n1,0.656 µM (active)
12,Nn1c(COc2ccc(Cl)cc2)nc2ccccc2c1=O,7.36 µM (active)
13,c1ccc(CCn2nnc3ccccc32)cc1,14.7 µM (active)
14,Brc1ccccc1OCCCn1cnc2ccccc21,1.85 µM (active)
15,O=C(O)c1cccc(N/N=C/c2ccc(OC(F)(F)F)cc2)c1,0.0521 µM (active)
16,Cn1cccc1C(=O)OCc1cc(Cl)cc2c1OCOC2,13.1 µM (active)
17,Cc1ccc(N2C(=O)c3ccccc3NC2(C(=O)O)c2ccccc2)cc1Cl (centres undefined),2.93 µM (active)
18,CC12CN3CCN(CC(C3)/C1=N\NC(=O)c1ccccc1N)C2,10.4 µM (active)
19,CCOC(=O)c1sc(-c2ccccc2)cc1N,3.98 µM (active)
20,Cc1ccc2cc(NC(=O)Cc3ccccc3)ccc2n1,2.07 µM (active)
21,ClC1(Cl)CC1CSc1nc2ccccc2[nH]1 (centres undefined),14.7 µM (active)
22,CC(=O)c1ccc(NS(=O)(=O)c2cccc(C)c2)cc1,11.7 µM (active)
23,Cc1cc(Cl)c2oc(C(=O)N(C)Cc3ccon3)c(C)c2c1,4.65 µM (active)

row,Structure (SMILES),Potency
1,Cc1ccc(/C=N/Nc2ncc(Cl)cc2Cl)s1,3.69 µM (active)
2,CCC(=O)Nc1ccc2c(c1)ncn2-c1ccccc1,7.36 µM (active)
3,O=C(Nc1ccc2oc(-c3ccccc3Cl)nc2c1)c1ncn[nH]1,0.927 µM (active)
4,N/C(=N\OC(=O)COc1ccc(Cl)cc1Br)c1ccncc1,1.65 µM (active)
5,CC(=O)Nc1ccccc1C(=O)C(=O)Nc1ccc(C)c(C)c1,5.21 µM (active)
6,COc1cc(/C=C/c2ccc(O)cc2)cc(OC)c1,2.93 µM (active)
7,CCOC(=O)c1c(C)[nH]c(N=Nc2ccc(OC)cc2)c1C,2.93 µM (active)
8,Cc1ccc(C(=O)/C=C/c2ccc3c(c2)OCCO3)c(O)c1,18.5 µM (active)
9,O=C(O)c1ccc(/C=C/c2ccc3cccc(O)c3n2)cc1,4.14 µM (active)
10,O/N=C/c1ccc(OCc2ccccc2)c(Cl)c1,2.07 µM (active)
11,CCc1ccc(N2C(=O)Cc3c2nc(N)c(C#N)c3N)cc1,16.5 µM (active)
12,COC(=O)c1ccc(-c2ccc(Cl)cc2)nc1C,1.47 µM (active)
13,COc1cccc2cc(-c3nc(-c4ccccc4F)no3)c(=O)oc12,0.185 µM (active)
14,C/C(=N\NC(=O)c1csc(C)c1C)c1ccc(C)s1,13.1 µM (active)
15,Cc1cccc(OCCn2nnc3sc4c(c3c2=O)CCCC4)c1,18.5 µM (active)
16,O=C(O)c1ccc(N/N=C/c2cccc3cccnc23)cc1,0.369 µM (active)
17,COCC(C)N=C1NN=C(c2c[nH]c3ccccc23)CS1 (centres undefined),6.56 µM (active)
18,Cc1ccc(C(=O)Cc2cc3ccccc3oc2=O)c(C)c1,2.07 µM (active)
19,CC(C)C(=O)Nc1ccc(NC(=O)c2cc3ccccc3o2)cc1,11.2 µM (active)
20,CC(=O)/C=C(\C)N=Nc1c(O)[nH]c2ccccc12,18.5 µM (active)
21,CCn1c(=NC(=O)c2ccc3c(c2)OCCO3)sc2c(C)ccc(OC)c21,1.31 µM (active)
22,COc1ccc(-c2cc3nc(C)cc(C)n3n2)cc1,3.29 µM (active)
23,CN(C)/C=C/C(=O)c1cnc(-c2cccc(Cl)c2)s1,18.5 µM (active)

row,Structure (SMILES),Potency
1,COc1ccc(N=Cc2nc(-c3ccccc3)oc2OC(=O)c2ccccc2)cc1,1.85 µM (active)
2,Cc1nn(-c2ccccc2)c(Cl)c1/C=N/NC(=O)c1ccc(NS(=O)(=O)c2cccs2)cc1,4.14 µM (active)
3,CC(=O)c1ccc(N2CCc3ccccc3C2)c([N+](=O)[O-])c1,9.27 µM (active)
4,Cc1ccc(-c2nnc3ccccc3c2C(=O)Nc2ccc(F)cc2)cc1,6.56 µM (active)
5,CCOC(=O)c1snc(C(=O)NC2CCCCC2)c1N,7.36 µM (active)
6,O=c1/c(=C\c2ccc(F)cc2)sc2n1CCCN=2,1.85 µM (active)
7,Cc1cccc(NC(=O)c2cc(-c3cc(C)c(C)cc3O)n[nH]2)c1,0.736 µM (active)
8,COc1ccc(/C(N)=N/OC(=O)Cc2cccs2)cc1,6.56 µM (active)
9,COc1cccc(/C=C2\CCC(C3CCCC3)C2=O)c1OC (centres undefined),4.14 µM (active)
10,CN1CCc2c(sc3c2C(=O)NC(c2ccc(OC(=O)c4ccccc4)cc2)N3)C1 (centres undefined),9.27 µM (active)
11,CCCn1ncc2c(Nc3ccc(C)c(C)c3)ncnc21,4.65 µM (active)
12,CCN(CC)C(=O)c1cc2sc3ccccc3c2s1,3.29 µM (active)
13,Clc1ccccc1OCc1nnc(-c2ccccc2Br)o1,4.65 µM (active)
14,C=CCn1c(SCC(N)=O)nnc1-c1cc2c(s1)CCC(CC)C2 (centres undefined),13.1 µM (active)
15,Clc1ccccc1OCc1nnc(-c2ccccc2)o1,7.36 µM (active)
16,COc1ccc(/C(N)=N/OC(=O)c2ccco2)cc1OC,1.85 µM (active)
17,COc1cccc(/C(N)=N/OC(=O)Cc2ccccc2[N+](=O)[O-])c1,9.27 µM (active)
18,COc1ccc(/C(N)=N/OC(=O)CSc2ccccc2)cc1OC,8.26 µM (active)
19,Clc1cccc(OCc2nnc(-c3ccccc3Br)o2)c1,16.5 µM (active)
20,COc1ccc(C(=O)Nc2ccc(Cl)c(Cl)c2)c(OC)n1,0.355 µM (active)
21,c1ccc(-c2nnc(-c3ccccc3)o2)cc1,1.31 µM (active)
22,Cc1nc(NC(=S)NC(=O)c2cccs2)ccc1Br,14.7 µM (active)
23,O=C(Nc1cc2c(cc1Br)OCCO2)c1ccco1,6.56 µM (active)
